From PubChem
Most compounds without a hit are left out; they make up all but 5.1% or so of the library.
Tau fluor counter: Counterscreen qHTS for Inhibitors of Tau Fibril Formation, Fluorescence Polarization. Potency, µM (doses to about 57.7 µM), for the others: at the highest dose activity change, negative = decrease. tau K18 P301L Alexa594 fluorescence, heparin fibrillization. 280,000 tested, 0.93% active; note: potency is the fitted concentration of half-maximal effect; nearly all actives have a fitted effect of over 55% in size
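Human tau K18 P301L (15 uM unlabeled, 0.24 uM Alexa 594-labeled) in 100 mM sodium acetate pH 7 with 20 uM heparin, 6 hr at 37 C. ThT 30 uM added, 1 hr ambient; Alexa 594 FP and total fluorescence read at 555/632 nm.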
PNC inhibitor: High Content Assay for Compounds that inhibit the Assembly of the Perinucleolar Compartment. PC3M PTB-GFP, PNC prevalence imaging, 16 h; hits give low values. activity change (PNC), negative = inhibition, % at 10 µM. 140,000 tested, 3.1% active. AID 2417, 2010;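 active = readout at or below -70, meaning at least 70% loss of cells showing the perinucleolar compartment, a nuclear body marking cancer cells; inconclusive = readout between -30 and a set limit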;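 note: plate controls were DMSO wells for no effect and camptothecin positive control wells for full effect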
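Read-out is percentage of cells bearing a perinucleolar compartment, from automated 20x imaging of fixed, Hoechst-stained PC3M PTB-GFP cells. Cells were seeded 4 h, then exposed 16 h to compound (23 nl of library stock) in duplicate plates.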
JMJD2E inh: qHTS Assay for Inhibitors of Human Jumonji Domain Containing 2E (JMJD2E) | Lysine-specific demethylase 4E (Homo sapiens), B2RXH2 | JMJD2E catalytic domain, FDH-coupled NADH fluorescence (FDH is formaldehyde dehydrogenase) | Potency, µM (titrated, usually from 57.1 µM), for the others: at the highest dose activity change, negative = inhibition, usual class: inhibitors | 230,000 tested, 1.6% active; active = well fitted inhibition curve with a large enough effect, not every such curve was filed as active; inconclusive = small, poorly fitted or top-dose-only effect, or another doubt; inactive = no such curve, though single readings can be large or run the other way;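 note: potency is the fitted concentration of half-maximal effect; 0% = wells with enzyme and -100% = buffer wells without enzyme; nearly all actives have a fitted effect of over 50% in size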
Target sequence (B2RXH2 1-337 limits assumed): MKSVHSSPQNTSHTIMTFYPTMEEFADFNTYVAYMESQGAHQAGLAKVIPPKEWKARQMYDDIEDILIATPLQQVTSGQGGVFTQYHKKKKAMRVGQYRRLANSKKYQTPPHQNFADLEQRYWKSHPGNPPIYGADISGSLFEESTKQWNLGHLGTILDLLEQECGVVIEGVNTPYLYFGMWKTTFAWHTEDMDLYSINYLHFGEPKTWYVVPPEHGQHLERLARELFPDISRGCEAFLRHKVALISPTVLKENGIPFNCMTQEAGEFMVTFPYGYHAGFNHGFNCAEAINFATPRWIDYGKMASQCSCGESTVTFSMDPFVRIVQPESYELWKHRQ
Tau ThT inhib: qHTS for Inhibitors of Tau Fibril Formation, Thioflavin T Binding; Microtubule-associated protein tau (Homo sapiens), P10636; Potency, µM (titrated, usually from 57.4 µM), without a hit: at the top dose activity, negative = inhibition, most hits filed as inhibitors; 270,000 tested, 2.1% active; recombinant tau K18 P301L (four-repeat tau fragment), heparin-induced fibrillization, ThT fluorescence; note: potency is the fitted concentration of half-maximal effect; nearly all actives have a fitted effect of over 55% in size
Target sequence (P10636 561-689 P618L limits assumed): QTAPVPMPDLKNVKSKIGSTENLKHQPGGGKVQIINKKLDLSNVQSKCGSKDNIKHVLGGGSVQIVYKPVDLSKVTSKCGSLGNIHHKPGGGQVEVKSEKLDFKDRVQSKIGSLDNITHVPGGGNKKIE
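Aggregation was driven by heparin (20 uM final) acting on recombinant tau […] bearing P301L in 100 mM sodium acetate pH 7; fibrils were detected with Thioflavin T.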
Tau fibril FP: qHTS for Inhibitors of Tau Fibril Formation, Fluorescence Polarization; Microtubule-associated protein tau (Homo sapiens), P10636; K18 P301L tau heparin fibrillization, Alexa594 FP, 6 h; Potency, µM (top dose mostly 57.7 µM), without a hit: top-dose activity, negative = inhibition, hits mostly inhibitors; 280,000 tested, 0.39% active; note: potency is the fitted concentration of half-maximal effect; nearly all actives have a fitted effect of over 55% in size
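Human K18 P301L fragment (15 uM unlabeled plus 0.24 uM Alexa 594-labeled) in 100 mM sodium acetate pH 7 with compound, aggregation induced by 20 uM heparin for 6 hr at 37 C. ThT (30 uM) added for 1 hr, then Alexa 594 FP read.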
NPSR antagonist: qHTS Assay for Antagonists of the Neuropeptide S Receptor: cAMP Signal Transduction. Q6W5P4. CHO-NPSR cells, cAMP TR-FRET, antagonist mode. Potency, µM (series often up to 38.3 µM), without a hit: at the highest dose activity change, negative = inhibition, usual class: inhibitors. 220,000 tested, 1% active. AID 1461, 2008; note: potency is the fitted concentration of half-maximal effect; nearly all actives have a fitted effect of over 50% in size
Active calls of the source: *; ? = inconclusive; nt = no result shown; [ ] = another dose, or the depositor's remark. Unless noted, calls come from the whole dose curve; as a rule, active = well fitted curve in the direction sought with a large enough effect; inconclusive = small, poorly fitted or top-dose-only effect, or another doubt; inactive = no such curve, though single readings can be large; an effect the other way counts as inactive or inconclusive. Unless noted, % is set by controls: 0 for no effect and ±100 for the full control effect.

SMILES	Tau fluor counter	PNC inhibitor	JMJD2E inh	Tau ThT inhib	Tau fibril FP	NPSR antagonist
CCOc1cc(/C=N/NC(=O)Nc2ccccc2)ccc1O	-28%	nt	1%	?	14%	17%
CC1(C)CC(=O)C(N=Nc2cc(Cl)c(Cl)c(Cl)c2)=C(O)C1	-12%	18	0%	-19%	-3%	-4%[46.1 µM]
COCCn1c(CNC(=O)c2cccc(C)c2)nc2cccnc21	-13%	nt	nt	-5%	-6%	nt
COc1cc([N+](=O)[O-])cc(/C=N/NC(=O)CSc2nnc(-c3ccccc3)n2C)c1O	-5%	nt	20µM*	nt	1%	-1%
Oc1ccc(NCc2ccc(OCc3ccccc3Cl)cc2)cc1	7.9µM*[quencher]	nt	nt	14µM*	?	nt
O=C1CCCC2=C1C(c1ccc(Cl)cc1)N1C(=O)CCSC1=N2 (stereo unspecified)	-13%	-100*	-2%	-8%	0%	-18%[46.1 µM]
CCC(=O)N1CCc2cc(S(=O)(=O)NCCC(=O)Nc3ccc(C)cc3C)ccc21	-7%	nt	nt	1%	-5%	nt
COC(=O)c1cc(NC(C)=O)ccc1N1CCOCC1	-6%	nt	-16%	-2%	-5%	18%
COCCN=c1scc(-c2ccc3c(c2)NC(=O)CO3)n1/N=C(\C)c1ccc(O)cc1	14µM*[quencher]	nt	-24%	14µM*	?	56%
CN1CCN(NS(=O)(=O)c2cccs2)CC1	-17%	-9	-1%	13µM*	?	12%
O=C(OCn1ncc(Br)c(Br)c1=O)c1c(F)cccc1F	-18%	?	-16%	7.1µM*	?	2.5µM*
CCOC(=O)c1ccc(Oc2cc(C)nc(SC)n2)cc1	0%	-100*	1%	?	6%	-3%[46.1 µM]
O=C(Nc1ccc(N2CCCC2)c(Cl)c1)c1ccc([N+](=O)[O-])cc1	?	6	7%	?	3%	6%
N#Cc1nc(COc2ccccc2Cl)oc1N1CCCCCC1	-10%	-122*	-7%	-7%	2%	?
Cc1ccc2ccc(C(Nc3cccc(C(F)(F)F)c3)c3cccnc3)c(O)c2n1 (stereo unspecified)	-7%	nt	?	?	6%	-45%
Cc1ccc(NC(=O)c2c(C)oc3c2C2=NCCN2C=N3)cc1F	-15%	nt	nt	-7%	4%	nt
Cc1ccc(C)c(N2CCN(C(=O)CCS(=O)(=O)c3ccc4c(c3)CC(=O)N4C)CC2)c1	-8%	nt	nt	-9%	-12%	nt
COc1cc(C(Nc2ccccn2)c2ccc3ccc(C)nc3c2O)cc(OC)c1O (stereo unspecified)	?	-26	22µM*	16µM*	?	?
CCOC(=O)c1ccccc1NC(=O)CSc1nc(=O)[nH]c2c1CCC2	-8%	nt	nt	-10%	-14%	nt
Cc1ccc(C(C)NC(=O)/C(C#N)=C\c2c(C)[nH]c3ccccc23)cc1 (stereo unspecified)	10µM*[quencher]	-16	-14%	-16%	25µM*	?
CCOC(=O)CSc1nnc(NC(=O)c2cc([N+](=O)[O-])cc([N+](=O)[O-])c2)s1	-16%	53	3%	?	0%	-21%
OCCN1CCN(CC(O)COc2ccc3ccccc3c2)CC1 (stereo unspecified)	2%	35	?	-8%	9%	-12%[46.1 µM]
COCCCNC(=O)c1ccccc1SC	2%	-107*	-1%	3%	3%	-5%[46.1 µM]
Cc1ccccc1N1CC(=O)N(c2ccccc2C)CC1=O	-7%	7	4%	-11%	0%	-6%[46.1 µM]
COc1nc2ccccc2c(=O)n1OCC(C)C	-9%	-82*	4%	-8%	2%	4%[46.1 µM]
SMILES	Tau fluor counter	PNC inhibitor	JMJD2E inh	Tau ThT inhib	Tau fibril FP	NPSR antagonist
C(=C\c1nccc2c1[nH]c1ccccc12)/c1ccccc1	20µM*[quencher]	nt	?	?	-19%	?
COC(=O)c1c(C)[nH]c(-c2csc(N)n2)c1C	?	nt	-22%	25µM*	-13%	5%
CC(C)OC(=O)/C(=C/c1cccnc1)NC(=O)c1ccccc1	6%	-92*	?	3%	6%	25%
COc1cc([N+](=O)[O-])cc(/C=N/NC(=O)Cn2nccc2C)c1O	-10%	nt	13µM*	nt	-5%	8%
CCc1cccc(C)c1NC(=O)C1CCCO1 (stereo unspecified)	7%	?	4%	-2%	1%	-2%[46.1 µM]
C1CCC(C(CC2CCCCN2)C2CCCCC2)CC1 (stereo unspecified)	-6%	16	-9%	?	5%	13µM*
CC(C)c1ccc(NC(=O)NC2CC3CCC(C2)N3Cc2cccs2)cc1 (stereo unspecified)	-9%	nt	6%	1%	-12%	2%
COc1ccc(-n2c(-c3ccc(C)cc3)cc3c2CC(C)(C)CC3=O)cc1Cl	-7%	nt	nt	-11%	-13%	nt
Cc1ccc2c(c1)S/C(=C/c1ccc[n+](C)c1)N2CCO	-5%	nt	-16%	?	-6%	-14%
COc1cc(N2CCCC2)c(OC)cc1/C=C(/C#N)c1cccc(F)c1	?	-89*	-14%	?	13%	?
O=C(N/N=C/c1ccc(-c2ccccc2[N+](=O)[O-])o1)c1cncc(Br)c1	?	4	-17%	7.9µM*	?	3%
Cc1cccc(C)c1OCC(=O)Nc1cccc(NC(=O)c2ccco2)c1	?	-119*	-1%	-15%	-15%	10%
CCCCCC1CC(CC(=O)NC(=S)Nc2ccc([N+](=O)[O-])cc2)C(=O)O1 (stereo unspecified)	-30%	?	3%	-16%	-6%	-25%[46.1 µM]
O=C(/C=C/c1ccc2c(c1)OCO2)Nc1c(C(=O)O)[nH]c2ccccc12	-29%	-25	-9%	13µM*	10%	-16%[46.1 µM]
C=CCn1c(SCC(=O)NCCCC(=O)OCC)nc2scc(-c3ccco3)c2c1=O	-6%	nt	-18%	-6%	-1%	-3%
COC(=O)C(N)Cc1ccc(O)c(O)c1 (stereo unspecified)	-13%	8	14µM*	?	1%	1%[46.1 µM]
COc1ccc(OC)c(NC(=O)CN(c2ccccc2OC)S(=O)(=O)c2ccc(C)cc2)c1	?	nt	nt	-16%	1%	nt
CCCCN(CCCNC(=O)C1CCN(S(=O)(=O)N2CCOCC2)CC1)Cc1ccccc1	-15%	-2	3%	-9%	-7%	-4%[46.1 µM]
Cc1cc(C)c(C#N)c(Sc2ccccc2N)n1	0%	nt	?	-17%	-6%	-6%
